CBFb RUNX1 block: CBF-beta/RUNX1 interaction disruption; Q01196+Q13951; AlphaScreen CBFb-His/RUNX1-biotin binding, biochemical; Potency, µM (series often up to 59.8 µM), inactives show at the top dose activity, negative = inhibition, usual class: inhibitors; 230,000 tested, under 10 active; AID 1477; further: % of control where 0% means no effect
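His-tagged CBF-beta and biotinylated RUNX1 (30 nM each) were premixed 20 min at room temperature, exposed to compound for 15 min, then given nickel-chelate and streptavidin AlphaScreen beads (50 ng each). After 90 min, AlphaScreen signal was read.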
MBNL1-CUG inh: blocks human MBNL1 binding to CUG repeat RNA | Q9NR56 | TR-FRET MBNL1-His/biotin-(CUG)12 binding, 665/545 ratio | Potency, µM (titrated, usually from 57.5 µM), without a hit: at the highest dose activity change, negative = inhibition, actives largely listed as inhibitors | hit rate 0.036% among 280,000; active means well fitted inhibition curve with a large enough effect in the signal ratio, with a control signal flat, not every such curve was filed as active; inconclusive means small, poorly fitted or top-dose-only effect, or effect the other way, or a change in a side signal; inactive means no such curve, though single readings can be large or run the other way; the % refers to the signal ratio; further: potency means the concentration at half of the fitted maximal effect; on the % scale 0 is the no-effect control and ±100 the full control effect
Target sequence (Q9NR56 whole entry, looked up): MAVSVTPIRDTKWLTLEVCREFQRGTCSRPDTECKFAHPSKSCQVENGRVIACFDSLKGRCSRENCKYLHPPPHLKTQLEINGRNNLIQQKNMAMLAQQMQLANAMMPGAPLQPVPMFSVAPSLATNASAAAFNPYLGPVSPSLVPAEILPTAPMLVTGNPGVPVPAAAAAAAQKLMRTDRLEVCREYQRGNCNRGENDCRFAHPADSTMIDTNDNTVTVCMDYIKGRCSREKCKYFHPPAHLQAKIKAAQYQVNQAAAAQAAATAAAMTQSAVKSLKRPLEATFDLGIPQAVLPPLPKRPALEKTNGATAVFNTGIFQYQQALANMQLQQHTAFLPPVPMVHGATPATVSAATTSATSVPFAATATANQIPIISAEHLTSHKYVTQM
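TR-FRET between His-tagged MBNL1 and biotin-(CUG)12 RNA, detected with Tb anti-His antibody (0.055 ng/ul) and streptavidin-XL665 (5 nM), 60 min at room temperature. Compounds titrated 92 nM to 58 uM; 665/545 nm ratio normalized to buffer and complex controls.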
NPSR antag: antagonists of human neuropeptide S receptor cAMP signaling; Q6W5P4; Potency, µM (series often up to 38.3 µM), inactives show at the highest dose activity change, negative = inhibition, usual class: inhibitors; hit rate 1% among 220,000; AID 1461; CHO-NPSR cells, cAMP TR-FRET, antagonist mode; further: potency means the concentration at half of the fitted maximal effect; on the % scale 0 is the no-effect control and ±100 the full control effect; nearly all actives have a fitted effect of over 50% in size
Target sequence (Q6W5P4 whole entry, looked up): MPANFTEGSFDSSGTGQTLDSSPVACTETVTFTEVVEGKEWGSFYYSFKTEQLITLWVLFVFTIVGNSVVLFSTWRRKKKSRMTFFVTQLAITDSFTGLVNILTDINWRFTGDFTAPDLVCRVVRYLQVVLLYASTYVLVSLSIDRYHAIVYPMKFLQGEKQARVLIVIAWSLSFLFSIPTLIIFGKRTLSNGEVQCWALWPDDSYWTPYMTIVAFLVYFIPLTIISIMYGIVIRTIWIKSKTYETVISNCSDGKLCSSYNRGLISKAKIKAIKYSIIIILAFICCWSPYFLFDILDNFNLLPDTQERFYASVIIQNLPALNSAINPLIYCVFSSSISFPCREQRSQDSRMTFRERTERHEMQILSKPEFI
HTT ATP protect: cytoprotection in Huntington HTT-Q103 PC12 cell model; PC12 HTT-Q103 induced, cytoprotection, ATP luminescence, 40 h; Potency, µM (highest dose often 56.4 µM), without a hit: cytoprotection (ATP increase), usual class: activators; hit rate 0.14% among 230,000; AID 1471; further: potency means the concentration at half of the fitted maximal effect; % of control where 0% means no effect; nearly all actives have a fitted effect of over 45% in size
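ATP quantification (ATPlite) reports survival of PC12 cells in which tebufenozide, 100 nM final, switches on Htt exon 1 with 103 glutamines linked to GFP; compounds are titrated.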
LMNA splice mod: LMNA splicing modulation; AID 1487; hit rate 0.01% among 200,000; HeLa LMNA splicing GFP/RFP minigene ratio, 48 h; Potency, µM (series often up to 46.1 µM), inactives show at the top dose ratio change, negative = inhibition, hits mostly inhibitors; active means well fitted inhibition curve with a large enough effect in the signal ratio, with a control signal flat, not every such curve was filed as active; inconclusive means small, poorly fitted or top-dose-only effect, or effect the other way, or a change in a side signal; the % refers to the signal ratio; further: potency means the concentration at half of the fitted maximal effect; on the % scale 0 is the no-effect control and ±100 the full control effect
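Read-out is the ratio of GFP to DsRed2 object intensity, acquired by 488 nm laser-scanning cytometry on HeLa lamin A-EGFP minigene reporter cells. Compound incubation 48 hrs at 37 °C in Opti-MEM with 2% FBS; DMSO 0.5% final.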
HttQ103 aggreg: reduces HttQ103-GFP aggregates in PC12 cells; PC12 HttQ103-GFP aggregates, Acumen cytometry, 40 h; Potency, µM (doses to about 46.1 µM), for inactives: at the top dose activity change, negative = inhibition, hits mostly inhibitors; hit rate 1.1% among 220,000; AID 1688; further: potency means the concentration at half of the fitted maximal effect; on the % scale 0 is the no-effect control and ±100 the full control effect; nearly all actives have a fitted effect of over 60% in size
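PC12 cells with ecdysone-inducible HTT exon1 Q103-GFP, induced by 100 nM tebufenozide, given compounds in a concentration series. GFP aggregates (1–25 um, 6 SD above background) counted in lysates by laser-scanning cytometry, 488 nm excitation.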
The depositor's hits bear a star; ? = inconclusive; / = no result shown; [ ] = dose if it differs, or a comment. Sampled rows, rich in hits. Any-hit rate of the full collection: about 1.1%. Unless noted, the call rests on the fitted dose curve; in most records, active means well fitted curve in the direction sought with a large enough effect; inconclusive means small, poorly fitted or top-dose-only effect, or another doubt; inactive means no such curve, though single readings can be large; an effect the other way counts as inactive or inconclusive.

SMILES	CBFb RUNX1 block	MBNL1-CUG inh	NPSR antag	HTT ATP protect	LMNA splice mod	HttQ103 aggreg
CCOC(=O)c1c(CSC(=N)N)n(-c2ccc(Br)cc2)c2cc(Br)c(OC(C)=O)cc12	13%	-18%	10µM*	/	?	-21%
COc1ccc(NS(=O)(=O)c2ccc(Oc3ncccn3)cc2)cc1	6%	0%	-7%[46.1 µM]	-35%	?	11µM*
COc1ccc(NS(=O)(=O)c2ccc(OC)c3ccccc23)cn1	4%	?	-15%[46.1 µM]	-23%	?	18µM*
COc1cc(/C=C2/SC(=O)NC2=O)ccc1OC(=O)c1ccco1	/	9%	/	/	/	/
COc1ccc(N2CCN(C(=O)CSc3nnc(-c4cc5ccccc5cc4O)n3C)CC2)cc1	-21%	20%	-23%[46.1 µM]	-20%	?	13µM*
CCOC(=O)c1sc2nccc(N(C)C)c2c1N=CN(C)C	10%	22%	-14%[46.1 µM]	-13%	2%	?
COc1ccc(NC(=O)CN(C)S(=O)(=O)c2ccc(C(=O)N3CCOCC3)s2)cc1	/	/	/	/	4%[46 µM]	/
COC(=O)C1=C(C(=O)OC)[C@@H]2N(Cc3ccccc3)c3ccccc3[C@@]23C[C@@H](C(=O)OC)N(S(=O)(=O)c2cccs2)C3=N1	-14%[13.1 µM]	/	/	-12%[10 µM]	3%[9.22 µM]	/
Cc1ccc(-c2cn(-c3ccccc3)c3[n+]2CCCS3)cc1	4%	-4%	-13%[46.1 µM]	-84%[10 µM]	?	1.8µM*
CN1/C(=C/C=N/n2cnnc2)C(C)(C)c2ccccc21	-4%	5%	10%[46.1 µM]	-6%[10 µM]	14%	-11%
CCOC(=O)CCCNC(=O)N1CCc2nc(-c3ccc(OC)cc3C)c3c(c2C1)CO[C@@H](c1ccccc1)C3	-6%[13.1 µM]	/	/	-12%[10 µM]	-6%[9.22 µM]	/
COc1ccc(C2C3C=CCC(c4cccc(-c5ccc(C)cc5)c4)C3C(=O)N2Cc2ccccc2)cc1Cl (configuration not stated)	14%	5%	10µM*	-47%[10 µM]	/	?
C=Cc1c(C)/c2[n-]/c1=C\c1[n-]c(c(CC)c1C)/C=c1\[n-]c3c(c1C)C(=O)C(C(=O)[O-])C=3c1[n-]c(c(C)c1CCC(=O)[O-])\C=2.[Cu].[Na+].[Na+] (configuration not stated)	/	/	/	-130%	?	-11%
Cn1cc([N+](=O)[O-])c(C(=O)Nc2ccn(Cc3c(F)c(F)cc(F)c3F)n2)n1	-8%	?	5%[46.1 µM]	10µM*	?	/
NCCCC(N)CC(=O)NCC1NC(=O)C(CO)NC(=O)C(N)CNC(=O)C(C2CCN=C(N)N2)NC(=O)/C(=C\NC(N)=O)NC1=O (configuration not stated)	18%	/	/	-79%	/	/
O=C(NNc1nc2ccc(Cl)cc2s1)c1cc(-c2cccs2)nc2ccccc12	0%[2.36 µM]	11%	2%	/	?	14µM*
Cc1cccc(N2CCN(C(=O)c3ccc(CS(=O)(=O)c4ccccc4C)o3)CC2C)c1 (configuration not stated)	-11%	1%	-1%[46.1 µM]	-143%[0.074 µM]	?	22µM*
CCn1nc(C)c2c(-c3ccccc3)cc(=O)n(C(C)C(=O)NCc3ccc(C)cc3)c21 (configuration not stated)	/	/	/	/	-14%[46 µM]	/
COc1cccc(NC(=O)CSc2nc(=O)n(Cc3cccnc3)c3c2CCC3)c1	/	/	/	/	5%[46 µM]	/
CCCCNC(=O)CCCN1C(=O)CCn2nc(-c3cccn3C)cc21	/	/	/	/	-18%[46 µM]	/
C=CCN1CCc2c(cc(O)c(O)c2Br)[C@H](c2ccccc2)C1	/	/	/	-11%[1.9 µM]	/	/
Cc1ccc2nc(C3CCN(S(=O)(=O)c4ccc5ccccc5c4)CC3)[nH]c2c1	4%	4%	-30%[46.1 µM]	-77%	?	18µM*
Cc1ccc(NC(=S)NCCC2=CCCCC2)cc1	-7%	0%	-10%	-84%	/	13µM*
COc1ccc(OC)c(-c2cc(C3CCN(c4cc(Cl)nc(N)n4)CC3)[nH]n2)c1	-15%	-5%	?	-123%	9%	-29%
CCCCc1nc2c(c3c1C[C@H](C)OC3)CN(C(=O)c1ccco1)CC2	5%[13.1 µM]	/	/	-12%[10 µM]	?	/
SMILES	CBFb RUNX1 block	MBNL1-CUG inh	NPSR antag	HTT ATP protect	LMNA splice mod	HttQ103 aggreg
COc1ccc(C2C=C(c3ccc(Br)s3)Nc3ncnn32)cc1OC (configuration not stated)	12%	?	-3%[46.1 µM]	-49%[10 µM]	-16%	11µM*
COc1ccc(CNC(=O)CN(Cc2ccccc2)S(=O)(=O)c2ccc(Cl)cc2)cc1	-1%	-2%	?	-19%	-19%	?
CCN(CC)C(=O)CSc1nc2c(sc(=S)n2-c2ccccc2)c(=O)n1Cc1ccco1	-16%	9%	10µM*	-32%	?	2%[9.22 µM]
CCN(CCCCO)c1nc(C)nc2c1c(C)c(C)n2-c1c(C)cc(C)cc1C	3%	/	/	/	/	/
N#Cc1c(N)nc(SCC(=O)C23CC4CC(CC(C4)C2)C3)c(C#N)c1-c1ccc(Cl)cc1	4%	213%	3.2µM*	-44%	4%	21%
c1ccc(-c2nc(N3CCN(c4ccccc4)CC3)nc(-n3ccnc3)n2)cc1	-5%	1%	?	-28%	?	14µM*
N=c1c2c(n(Cc3ccccc3)c3c1CCC3)CCC2	9%	-11%	-9%[46.1 µM]	-59%	?	8.9µM*
CSc1ncnc2c1ncn2CC(=O)[C@H]1CC[C@H]2[C@H]3CCC4=CC(=O)CC[C@@]4(C)[C@@H]3CC[C@@]12C	/	/	/	-6%[10 µM]	/	/
CC1CCC(C(C)C)C(OC(=O)C[n+]2cc(-c3ccc(Cl)cc3)n3c2CCCCC3)C1 (configuration not stated)	10%	1%	?	3%[10 µM]	?	13µM*
Cc1ccc(/C=N/Nc2ccc3ccccc3n2)o1	-9%	/	-23%	-164%	/	13µM*
COc1ccc(NC(=O)c2sc(SCc3ccccc3)nc2N)cc1	-21%	-2%	-30%[46.1 µM]	2%[10 µM]	-4%	25µM*
Cc1nc2c(C(=O)NCc3ccc4c(c3)OCO4)cnn2c(C)c1Cc1ccc(F)cc1Cl	-2%	-17%	10µM*	-8%	6%[0.0737 µM]	18%
Nc1ncnc2c1ncn2[C@@H]1O[C@@H](C(=O)NC2CC2)[C@H](O)[C@@H]1O	/	/	/	-22%[1.9 µM]	/	/
OCC1OC([S-])[C@H](O)C(O)C1O.[Au+] (some centres not stated)	9%	/	/	2%	/	17%
Cc1ccc(CNC(=O)c2c3c(nc4ccccc24)C(=O)N(C2CCCCC2)C3)cc1	/	/	/	/	-12%[46 µM]	/
O=C(Nc1ccncc1)Nc1ccc(F)cc1F	-10%	-14%	16%[46.1 µM]	-4%[1.9 µM]	5%	35µM*
CC(C)(C)C(=O)Nc1ccc(C(=O)N/N=C/c2ccccc2OC(=O)c2ccccc2)cc1	-2%	-4%	-19%[46.1 µM]	-102%	?	11µM*
O=C1C(Cl)=C(Nc2ccc(O)cc2)C(=O)c2ccccc21	-17%	?	?	-98%[10 µM]	/	?

Screening data deposited in PubChem by National Center for Advancing Translational Sciences (NCATS).
